For six sequences, PBM binding z-score results are on record in the supplement of paper PMC6555819.

What all share (assay): PBM binding z-score (relative to random genomic background probes); higher = stronger binding; sequences stand for … in GC…GCGATTGACAGCGTAGAATGAAGG
In experiment [1] the test system is FXR:RXRa (NR concentration 270 nM, RXRa partner concentration 90 nM). In outline:
(§1)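 Regression normalization was applied to scanned fluorescence from custom Agilent 4×180K protein-binding microarrays. Before scanning, arrays were incubated 1 h with ligand-free nuclear receptor dimers, and binding was detected with antibodies against each partner (one per run). Binding z-scores use the random background probes as reference.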

The test system of experiment [2] is LXRa:RXRa (NR concentration 270 nM, RXRa partner concentration 90 nM). A digest of the protocol: as §1
Experiment [3] relates to LXRa homodimer (NR concentration 270 nM). In outline:
as §1

Experiment [4] relates to LXRb:RXRa (NR concentration 270 nM, RXRa partner concentration 90 nM). A digest of the protocol:
as §1

In experiment [5] the test system is LXRb homodimer (NR concentration 270 nM). In outline: as §1
Experiment [6] deals with PPARa:RXRa (NR concentration 270 nM, RXRa partner concentration 90 nM). In outline: as §1
The test system of experiment [7] is PPARg:RXRa (NR concentration 180 nM, RXRa partner concentration 90 nM). In outline: as §1
The test system of experiment [8] is PPARg:RXRa 270nM:90nM, anti-RXR (NR concentration 270 nM, RXRa partner concentration 90 nM). In outline:
as §1

Experiment [9] deals with PPARg:RXRa 30nM:10nM, anti-RXR (NR concentration 30 nM, RXRa partner concentration 10 nM). In outline:
as §1

The test system of experiment [10] is PPARg:RXRa 90nM:30nM, anti-RXR (NR concentration 90 nM, RXRa partner concentration 30 nM). A digest of the protocol:
as §1

Experiment [11] deals with PPARg:RXRa DBDmut IVT, anti-RXR (DBD mutation: RXRa K156A/R161A, NR concentration 270 nM, RXRa partner concentration 90 nM). A digest of the protocol: as §1
Experiment [12] deals with PPARg:RXRa IVT, anti-PPARg (NR concentration 270 nM, RXRa partner concentration 90 nM). A digest of the protocol: as §1
The test system of experiment [13] is PPARg DBDmut:RXRa IVT, anti-PPARg (DBD mutation: PPARg1 K132A/R137A, NR concentration 270 nM, RXRa partner concentration 90 nM). In outline:
as §1

Experiment [14] relates to PPARg DBDmut IVT, anti-PPARg (DBD mutation: PPARg1 K132A/R137A, NR concentration 270 nM). A digest of the protocol: as §1
Experiment [15] relates to PPARg homodimer (NR concentration 180 nM). In outline: as §1
Experiment [16] deals with PXR:RXRa (NR concentration 270 nM, RXRa partner concentration 90 nM). A digest of the protocol:
as §1

In experiment [17] the test system is PXR homodimer (NR concentration 270 nM). In outline:
as §1

Experiment [18] relates to RARa:RXR (NR concentration 270 nM, RXRa partner concentration 90 nM). A digest of the protocol: as §1
Experiment [19] concerns RARa homodimer (NR concentration 270 nM). In outline: as §1
The subject of experiment [20] is RARb:RXRa (NR concentration 270 nM, RXRa partner concentration 90 nM). A digest of the protocol: as §1

For AGTCAAAGTTCAGGTCGAGGTAACGTAAAGCACG, the PBM binding z-score in [1] came out at 4.82; in [2] it was 4.08; in experiment [3], 1.87; in [4] it was 2.47; in experiment [5], 0.819; in experiment [6], 3.6. Further, the PBM binding z-score in [7] is 4.74; in experiment [8], 4.74; in [9], 2.07; in experiment [10], 3.97; in experiment [11], -0.195; in [12], 2.16. Further, the PBM binding z-score in [13] was determined as 0.434; in [14], 0.251; in [15], 2.76; in experiment [16], 3.53; in experiment [17] it was 2.14; in experiment [18], 3.43. Moreover, the values for the PBM binding z-score in experiment [19] and in experiment [20] were 1.49 and 4.47, respectively.

Take GGAACGAGGGCAAGATGATAGCAGAGTTTGATGG: the PBM binding z-score in [1] was 0.506; in experiment [2] it was 0.313; in [3], -0.287; in experiment [4], 0.0342; in [5], -0.415; in experiment [6], 1.25. Further, the PBM binding z-score in [7] was determined as 1.39; in [8], 0.84; in [9], 0.0817; in experiment [10] it was 0.398; in experiment [11] it was 3.59; in [12] it was 2.4. For the same sequence, the PBM binding z-score is -0.698 in experiment [13]; -0.398 in experiment [14]; 0.136 in experiment [15]; 0.418 in experiment [16]; 0.432 in experiment [17]; 0.145 in experiment [18]. Further, the PBM binding z-score is 0.345 in experiment [19] and 2.19 in experiment [20].

Turning to TCATATAGGTAAACAGGTGAAGGTCCGTAAGTTA, the PBM binding z-score is 0.526 in [1]; 0.84 in experiment [2]; 0.00797 in [3]; 0.841 in experiment [4]; -0.136 in [5]; 2.21 in experiment [6]. Besides, the PBM binding z-score in experiment [7] came out at 2.67; in experiment [8], 3.2; in experiment [9] it was 4.31; in [10] it was 3.46; in experiment [11] it was 4.86; in [12], 4.7. The PBM binding z-score stood at 1.09 in experiment [13]; 0.987 in [14]; 1.53 in experiment [15]; 0.741 in experiment [16]; 0.241 in experiment [17]; 0.898 in experiment [18]. The PBM binding z-score came to 0.337 in experiment [19] and 0.842 in experiment [20].

Regarding CCTAGTTGGTAAGGAGGTCACACACCGGATATGA, the PBM binding z-score in [1] was 3.14; in experiment [2] it was 3.17; in experiment [3] it was 1.87; in experiment [4], 3.13; in experiment [5], 0.74; in experiment [6], 4.19. In addition, the PBM binding z-score in experiment [7] worked out at 3.16; in experiment [8] it was 3.39; in [9] it was 1.34; in experiment [10], 2.68; in experiment [11], 1.63; in experiment [12], 4.06. Besides, the PBM binding z-score is 0.9 in [13]; 0.468 in [14]; 2.82 in experiment [15]; 3.83 in experiment [16]; 1.4 in experiment [17]; 4.14 in [18]. In addition, the PBM binding z-score amounted to 1.52 in [19] and 3.04 in experiment [20].

Take TAGCCTAGGTCATACGGGCCAGTATAGTGTCGGC: the PBM binding z-score is 4.14 in experiment [1]; 3.21 in [2]; 0.859 in [3]; 1.8 in [4]; -0.00996 in experiment [5]; 3.5 in [6]. Moreover, the PBM binding z-score in [7] worked out at 2.18; in [8], 2.57; in [9] it was 0.318; in [10], 1.54; in experiment [11], 1.67; in [12], 2.89. Also, the PBM binding z-score in experiment [13] was -0.195; in [14], -0.639; in experiment [15], 0.811; in [16], 1.66; in [17], -0.13; in experiment [18], 2.4. Moreover, the PBM binding z-score in experiment [19] worked out at 0.0154; in experiment [20], 3.56.

Consider CCTTACGGGTCACGAGGTTAGAGCACGACGAGCG, for which the PBM binding z-score came to 6.98 in experiment [1]; 4.06 in [2]; 0.353 in [3]; 3.58 in [4]; 0.0179 in experiment [5]; 5.8 in experiment [6]. The PBM binding z-score in [7] turned out to be 7.39; in experiment [8], 6.87; in [9] it was 3.49; in experiment [10] it was 6.11; in experiment [11], 4.55; in experiment [12], 5.59. Also, the PBM binding z-score in experiment [13] was 2.76; in experiment [14], 1.38; in [15] it was 2.96; in experiment [16] it was 4.32; in [17], -0.124; in [18] it was 5.72. Moreover, the PBM binding z-score in experiment [19] was 0.978; in experiment [20], 4.6.
